Only some compounds are listed: those with a hit (about 10% of all), similar ones and a draw of the others.
NPR1 antag = human Npr1 receptor antagonism; HEK293 hNpr1 GloSensor cGMP, ANP-stimulated luminescence; 76,000 tested, 1.6% active; P16066; Potency, µM (top dose mostly 46.3 µM), inactives show at the top dose activity change, negative = inhibition, usual class: inhibitors; calls by dose curve; note: % is set by controls: 0 for no effect and ±100 for the full control effect; nearly all actives have a fitted effect of over 60% in size
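Compound pre-incubated 30 min at room temperature on GloSensor-loaded HEK293 cells stably carrying hNpr1 and the pGS-40F cGMP biosensor. Stimulation uses hNppA at 0.1 nM final; luminescence is taken at baseline and 20 min post-agonist.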
NIH3T3 tox = cytotoxic compounds in NIH 3T3 cells. NIH 3T3 viability, CellTiter-Glo ATP luminescence, 48-72 h. Potency, µM (top dose mostly 96.7 µM), inactives show top-dose activity change, negative = cytotoxicity, most hits filed as inhibitors. 94,000 tested, 4.3% active. AID 1345082; note: % is set by controls: 0 for no effect and ±100 for the full control effect; nearly all actives have a fitted effect of over 55% in size
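Luminescent ATP readout (CellTiter-Glo, 10 min RT) after 48 or 72 hr compound exposure of NIH 3T3 cells seeded at 400 cells/well in 1536-well format; quantitative HTS.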
HEK cytotox = cytotoxic compounds in HEK 293 cells. HEK 293 viability, ATP luminescence (CellTiter-Glo), 48-72 h. Potency, µM (highest dose often 115 µM), inactives show at the top dose activity change, negative = cytotoxicity, most hits filed as inhibitors. 94,000 tested, 6.6% active. AID 1345083; note: % is set by controls: 0 for no effect and ±100 for the full control effect; nearly all actives have a fitted effect of over 60% in size
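Cells seeded first (HEK 293, 250 cells/well), then compound added by pintool. Incubation ran 48 or 72 hr at 37 degree Celsius. CellTiter-Glo was added and luminescence imaged after 10 min at room temperature.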
Luciferase inh = blocks purified firefly luciferase enzyme activity. 76,000 tested, 2.5% active. purified P. pyralis luciferase, luminescence, biochemical. AID 1347043. P08659. Potency, µM (series often up to 115 µM), usual class: inhibitors; note: % is set by controls: 0 for no effect and ±100 for the full control effect; nearly all actives have a fitted effect of over 65% in size
Target sequence (P08659 whole entry, looked up): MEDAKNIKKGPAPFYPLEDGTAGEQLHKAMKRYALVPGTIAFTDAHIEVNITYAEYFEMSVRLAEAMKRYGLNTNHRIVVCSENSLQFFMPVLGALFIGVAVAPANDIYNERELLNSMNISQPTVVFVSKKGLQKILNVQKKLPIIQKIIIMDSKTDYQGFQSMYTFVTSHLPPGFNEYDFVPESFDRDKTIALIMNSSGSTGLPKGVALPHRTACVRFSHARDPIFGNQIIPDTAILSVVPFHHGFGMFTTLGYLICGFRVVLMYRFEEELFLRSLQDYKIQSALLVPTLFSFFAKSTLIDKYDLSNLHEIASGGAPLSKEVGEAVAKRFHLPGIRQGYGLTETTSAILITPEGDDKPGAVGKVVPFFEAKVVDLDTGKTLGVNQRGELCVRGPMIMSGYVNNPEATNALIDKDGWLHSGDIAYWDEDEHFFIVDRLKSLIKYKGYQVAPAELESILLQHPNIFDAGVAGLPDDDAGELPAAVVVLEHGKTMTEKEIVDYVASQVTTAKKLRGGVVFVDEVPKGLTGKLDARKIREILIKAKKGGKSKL
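Purified 10nM P. pyralis luciferase with 10uM D-luciferin and 10uM ATP in 50mM Tris acetate pH 7.5, 10mM Mg acetate, 0.01% Tween-20, 0.05% BSA. qHTS titration; luminescence read by CCD imager.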
GPT2 inhibitor = blocks human glutamate pyruvate transaminase 2. Recombinant GPT2, coupled pyruvate oxidase/HRP Amplex Red fluorescence. Potency, µM (highest dose often 57.7 µM), inactives show top-dose activity change, negative = inhibition, usual class: inhibitors. 100,000 tested, 0.25% active; note: % is set by controls: 0 for no effect and ±100 for the full control effect; nearly all actives have a fitted effect of over 60% in size
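Fluorescence read-out: pyruvate from GPT2 turnover coupled to pyruvate oxidase, HRP and Amplex Red (0.2mM ThPP, 0.2U/mL PO and HRP, 50uM Amplex final). Substrates 250uM a-KG, 2mM L-alanine; enzyme 10ng/uL; 30 min RT.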
Npr1 antag conf = hNpr1 antagonism, confirmation assay; shares compounds with NPR1 antag; HEK293 hNpr1 cGMP GloSensor luminescence, ANP-stimulated; Potency, µM (doses to about 57.6 µM), inactives show top-dose activity change, negative = inhibition, most hits filed as inhibitors; 1,400 tested, 76% active; AID 1347044; calls by dose curve; note: nearly all actives have a fitted effect of over 70% in size
NPR2 antag = hNpr2 antagonism, selectivity versus Npr1 | 1,400 tested, 67% active | HEK293 hNpr2 GloSensor cGMP luminescence, CNP-stimulated | Potency, µM (highest dose often 57.6 µM), for the others: at the top dose activity change, negative = inhibition, hits mostly inhibitors | shares compounds with NPR1 antag | AID 1347046; calls by dose curve; note: nearly all actives have a fitted effect of over 70% in size
FLuc counter = FLuc enzyme inhibition, Npr1 counter-screen | shares compounds with NPR1 antag | 1,400 tested, 0.7% active | purified FLuc enzyme, luminescence, Km substrate | Potency, µM (series often up to 57.6 µM), for inactives: at the highest dose activity change, negative = inhibition, hits mostly inhibitors | AID 1347047; note: 0% is about no effect
GloSensor cGMP = control cell line activity, Npr1 antagonist counter-screen. shares compounds with NPR1 antag. HEK293 GloSensor cGMP, SNP-stimulated, luminescence. Potency, µM (doses to about 57.6 µM), inactives show top-dose activity change, negative = inhibition, most hits filed as inhibitors. 1,400 tested, 69% active; calls by dose curve; note: % is set by controls: 0 for no effect and ±100 for the full control effect; nearly all actives have a fitted effect of over 70% in size
Numbers without * were called inactive; i = inactive; ? = inconclusive; . = no result given; [ ] = remark or other dose. Unless noted, calls come from the whole dose curve; as a rule, active = well fitted curve in the direction sought with a large enough effect; inconclusive = small, poorly fitted or top-dose-only effect, or another doubt; inactive = no such curve, though single readings can be large; an effect the other way counts as inactive or inconclusive. Potency is the fitted concentration of half-maximal effect.

SMILES	NPR1 antag	NIH3T3 tox	HEK cytotox	Luciferase inh	GPT2 inhibitor	Npr1 antag conf	NPR2 antag	FLuc counter	GloSensor cGMP
O=C(c1cc(Cl)ccc1F)N1CCC(Cc2nc(-c3ccc(F)cc3)no2)CC1	3.2µM*	?	?	i	i	4.3µM*	5.4µM*	4%	4.3µM*
O=C(NC1CCCCCCC1)c1nnn2c1COC(c1ccc(F)cc1)C2 (configuration not stated)	?	?	?	i	i	?	?	-1%	?
COc1ccc(C(=O)N[C@H]2CO[C@H]3[C@@H]2OC[C@@H]3n2nnnc2Oc2cccc(N(C)C)c2)cc1	7.1µM*	?	?	i	-14%	12µM*	12µM*	2%	9.7µM*
CN(C)c1ccc2nnc(-c3cc(C(=O)NCCc4ccccn4)ccn3)n2n1	0%[70.6 µM]	?	-13%[172 µM]	i	0%[88.5 µM]	.	.	.	.
Cc1ccc(C(=O)N2CCC(Cc3nc(-c4ccccc4)no3)CC2)cn1	6.3µM*	?	?	i	-16%	4.8µM*	5.4µM*	23%	4.3µM*
Cc1ccccc1C(=O)N1CCC(CCC(=O)NCCc2c[nH]c3ccccc23)CC1	-4%	-26%	?	i	i	.	.	.	.
CN(Cc1cccnc1)c1ccc2ncc(Nc3cccc(C(F)(F)F)c3)n2n1	13µM*	?	40µM*	i	?	14µM*	16µM*	-3%[86.2 µM]	13µM*
COc1ccc(OC)c(CNC(=O)c2cccc3c2CCN3C(=O)c2ccc(F)cc2)c1	?	?	?	i	-12%	?	?	4%	?
Cc1cn2nnc(C(=O)NCC(C)c3ccccc3)c2c(=O)[nH]1 (configuration not stated)	-2%	?	3%	i	i	.	.	.	.
COc1ccc(-c2cn(C)c(=O)n3cc(COc4ccc(C(=O)O)cc4)nc23)c(C)c1	3%[70.6 µM]	?	?	i	i	.	.	.	.
COCc1noc([C@@H]2CN(Cc3cn(C)c4ccc(OC)cc34)C[C@H]2C(N)=O)n1	2%	?	?	i	i	.	.	.	.
COCCN1CCC2(C1)CN(C)c1ccc(C(=O)NCCOc3ccccc3)cc12 (configuration not stated)	-6%[70.6 µM]	?	?	i	0%[88.5 µM]	.	.	.	.
COc1ccc(-c2nnc(C[C@@H]3C[C@@H](C(C)C)[C@H](CNC(=O)c4ccc(F)cc4)C=C3C)o2)cc1	?	?	?	i	-31%	?	-25%	-1%	?
CCN(CC)C(=O)c1cc2c(s1)CCC(C(=O)Nc1ccc(OC)c(F)c1)C2 (configuration not stated)	13µM*	?	?	i	i	24µM*	22µM*	-2%	24µM*
CC(=O)Nc1ccc(CN2CCC3(CC2)CC(=O)c2ccccc2O3)cc1	0%	?	-15%	i	i	.	.	.	.
CC(C)Oc1ccc(CNC(=O)c2cc3n(n2)CC(c2ccc(Cl)cc2)OC3)cc1 (configuration not stated)	?	?	?	i	?	?	-22%	2%	-25%
CNC(=O)CCn1ncc2cc(OCc3ccccc3-c3cccc(O)c3)ccc21	11µM*	?	79µM*	?	i	20µM*	18µM*	?	13µM*
COC(=O)NCCNC(=O)c1ccc(-c2cncnc2)cc1	.	-10%[138 µM]	-16%[172 µM]	.	.	.	.	.	.
O=C(Nc1ccc(Oc2ccccc2)cc1)O[C@@H]1CO[C@H]2[C@@H]1OC[C@@H]2NC(=S)Nc1ccccc1	11µM*	?	?	i	i	9.7µM*	12µM*	-8%	6.9µM*
O=C(c1ccccc1)N1CCC(C(=O)N2CCCC2c2nc3ccncc3[nH]2)CC1 (configuration not stated)	.	-8%	-14%	.	?	.	.	.	.
Cc1nn(C)cc1C(C)NC(=O)CN1CCCc2nc(-c3ccccc3)ncc2C1=O (configuration not stated)	?	-25%	?	i	i	?	-29%	3%	-20%
Cc1c(-c2ccccc2)[nH]c2c(CNC(=O)Cn3ccc(=O)[nH]c3=O)cc(Cl)cc12	1%	?	?	?	-5%	.	.	.	.
CN(C)C(=O)c1ccc2c(c1)n(Cc1ccc(F)cc1)c(=O)c1ccnn12	4%	-16%	-29%	i	i	.	.	.	.
COc1cc(=O)n2c(c1C(=O)Nc1ccc(C)cc1)CCCC2	-5%	?	-15%	i	-1%	.	.	.	.
O=C(Nc1ccccc1)N1CCC(c2nn(-c3ccccn3)c(=O)[nH]2)CC1	.	-15%	i	.	-4%	.	.	.	.
SMILES	NPR1 antag	NIH3T3 tox	HEK cytotox	Luciferase inh	GPT2 inhibitor	Npr1 antag conf	NPR2 antag	FLuc counter	GloSensor cGMP
CN(Cc1ccnc2ccccc12)C(=O)c1cn(Cc2ccc(Cl)cc2)nn1	10µM*	?	35µM*	i	-14%	14µM*	17µM*	3%	12µM*
Cc1noc2c(-c3cccnc3N(C)C)cc(-c3ccccc3)nc12	-1%[70.6 µM]	?	?	i	-1%[88.5 µM]	.	.	.	.
COc1ccc(-c2cnc3[nH]cc(CC(=O)Nc4cccc(N(C)C)c4)c3c2)cc1	?	?	?	i	-43%[88.5 µM]	?	?	-9%[86.2 µM]	-25%[86.2 µM]
Cn1ncc2c(C(=O)NC3CCC3)cc(-c3ccccc3F)nc21	.	?	-23%[172 µM]	.	.	.	.	.	.
CCOc1ccc(C(=O)NC2CCN(c3cnn(CC)c(=O)c3)CC2)cc1	-11%	28µM*	-5%	i	3%	-7%	-22%	1%	?
CC(C)c1cccc(NC(=O)C2CCN(C(=O)c3ncn4c3COC(c3ccc(F)cc3)C4)CC2)c1 (configuration not stated)	11µM*	-16%	?	i	-7%	?	?	-3%	?
COc1cccc(N2C(=O)NC(=NC3CCCC3)C23CCCN(CC2CCCCC2)C3)c1 (configuration not stated)	.	?	?	.	5%	.	.	.	.

From PubChem BioAssay
